From PubChem
Compounds with a hit are over-represented: about 2.2% of the library has one in this group of screens.
MEKK2mut PB1 HTS = signal of MEK5 binding to mutant human MEKK2 PB1 domain; bead flow cytometry, Alexa488-MEK5 binding to MEKK2 mutant; AID 1530; percent response, % at 10 µM; 290,000 compounds, 0.35% hits; in the data active means percent response above about 24%, passing the limit was not always enough
MEKK3 PB1 HTS = MEKK3-MEK5 PB1 interaction, increase or decrease; AID 1529; 290,000 compounds, 1.4% hits; binding response (% of control), % at 10 µM; bead-based flow cytometry, Alexa488-MEK5 binding to MEKK3; actives lie on both sides; 0 = blocked by unlabeled MEK5, 100 = vehicle; Q99759;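 active means binding response more than 3 SD above or below the average of its plate-row segment, actives on both sides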;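 further: Alexa488 bead fluorescence after subtracting the streptavidin-only scavenger bead signal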
Target sequence (Q99759 whole entry, looked up): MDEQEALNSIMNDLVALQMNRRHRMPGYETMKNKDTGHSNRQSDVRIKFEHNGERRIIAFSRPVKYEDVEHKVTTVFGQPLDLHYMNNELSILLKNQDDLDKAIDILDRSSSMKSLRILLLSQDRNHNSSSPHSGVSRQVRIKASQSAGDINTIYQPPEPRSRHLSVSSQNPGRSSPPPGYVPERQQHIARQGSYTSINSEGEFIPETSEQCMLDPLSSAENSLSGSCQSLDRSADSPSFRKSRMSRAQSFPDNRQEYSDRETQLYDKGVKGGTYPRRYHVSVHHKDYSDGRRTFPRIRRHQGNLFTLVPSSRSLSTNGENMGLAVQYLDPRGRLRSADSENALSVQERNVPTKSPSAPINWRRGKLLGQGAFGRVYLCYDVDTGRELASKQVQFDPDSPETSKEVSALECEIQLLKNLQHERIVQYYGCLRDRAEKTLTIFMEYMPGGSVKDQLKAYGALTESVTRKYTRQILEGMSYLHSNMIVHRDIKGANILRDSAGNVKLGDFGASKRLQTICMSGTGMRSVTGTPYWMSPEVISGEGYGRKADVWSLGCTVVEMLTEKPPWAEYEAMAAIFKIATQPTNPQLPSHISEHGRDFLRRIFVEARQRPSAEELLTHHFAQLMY
VLA-4 inh = inhibition in a human VLA-4 binding assay | P13612 | VLA-4 expressing cells, ligand binding flow cytometry | inhibition, % (about 7 µM as worked out from the volumes in the protocol) | AID 2557 | 330,000 compounds, 0.2% hits; in the data active means inhibition above about 50%
MEKK2 WT-MEK5 = raises or lowers MEK5 binding to wildtype human MEKK2 PB1 domain | Q9Y2U5 | bead flow cytometry, Alexa488-MEK5 binding to MEKK2 WT; actives lie on both sides | binding response (% of control), % at 10 µM | 290,000 compounds, 1.1% hits; in the data active means binding response below about 67% or above about 130%
MEKK2wt confirm = raises or lowers MEK5 binding to wildtype human MEKK2, retest; bead flow cytometry, Alexa488-MEK5 binding to MEKK2 WT; actives lie on both sides; AID 1892; shares compounds with MEKK3 PB1 HTS; 5,900 compounds, 2.4% hits; binding response (% of control), % at 10 µM; in the data active means binding response below about 16% or above about 210%; inactive means in between
MEKK2mut confirm = signal of MEK5 binding to mutant human MEKK2, retest; shares compounds with MEKK3 PB1 HTS; bead flow cytometry, Alexa488-MEK5 binding to MEKK2 mutant; percent response, % at 10 µM; 5,900 compounds, 2% hits; in the data active means percent response mostly above about 71%, no sharp cut-off; inactive means mostly below about 38%;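 further: higher means compound restores mutant binding toward wildtype level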
MEKK3-MEK5 inh = MEKK3-MEK5 PB1 inhibition, single concentration confirmation. shares compounds with MEKK3 PB1 HTS. bead flow cytometry, Alexa488-MEK5 binding to MEKK3; hits give low values. binding response (% of control), % at 10 µM. 5,900 compounds, 1.8% hits. AID 1894;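 active means binding response below 72% of control, or above a set upper limit, though filed actives all read lower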;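 further: 100% = DMSO only wells and 0% = binding blocked by excess unlabeled MEK5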
An asterisk follows results filed as active; i = inactive; . = no result shown; [ ] = remark or other dose.

SMILES | MEKK2mut PB1 HTS | MEKK3 PB1 HTS | VLA-4 inh | MEKK2 WT-MEK5 | MEKK2wt confirm | MEKK2mut confirm | MEKK3-MEK5 inh
O=C(CSc1nc(-c2ccccc2)c(-c2ccccc2)[nH]1)NCC1CCCO1 (configuration not stated) | -20 | 93 | 11 | 54*[inhibitor] | 98 | -8 | 95
CN(C)CCNC(=O)c1cc2sc3ccccc3c2s1 | . | . | 16 | . | . | . | .
OCCN(CC(O)COc1ccccc1)CC(O)Cn1ccc2ccccc21 (configuration not stated) | 0 | 134* | 7 | 102 | 104 | 3 | 101
COc1ccc(C(CCN2CCCC(C)C2)c2c(OC)cc(OC)c3c(-c4ccccc4)cc(=O)oc23)cc1 (configuration not stated) | 41* | 110 | 8 | 207* | 190 | 52 | 110
COc1ccc2cc3cc(C(=O)NC(C)C)oc3nc2c1 | 5 | 124* | -3 | 117 | 101 | 0 | 103
O=C(c1ccc2ccccc2c1)c1c[nH]cc1-c1ccccc1 | 5 | 129* | 27 | 105 | 104 | -6 | 103
CCc1cc2cc(C(=O)N3CCN(Cc4ccccc4)CC3)sc2s1 | -13 | 77*[inhibitor] | 3 | 91 | 89 | -11 | 85
COc1cc2nc(Nc3ccc(C)c(Cl)c3)nc(N)c2cc1OC | 50* | 105 | 14 | 181* | 198 | 65 | 105
O=C1CCCc2c1nc(-c1ccccc1F)n2O | 0 | 100 | -4 | 99 | . | . | .
COCCCNC(=S)Nc1ccc(C)cc1 | -1 | 97 | -12 | 98 | . | . | .
O=C1c2ccccc2C(=O)C12OC2c1cccc2ccccc12 (configuration not stated) | 1 | 157* | -5 | 107 | 103 | 2 | 103
CC(C)(C)C1CCC2(CC1)C(Nc1cccc(C(F)(F)F)c1)=NC(=S)N2CC#N (configuration not stated) | -18 | 2.0*[inhibitor] | -11 | 3.0*[inhibitor] | 99 | -1 | 98
O=C(c1c[nH]c(C(=O)C(Cl)(Cl)Cl)c1)c1ccc(F)cc1Cl | -23 | 1.0*[inhibitor] | -7 | -2.0*[inhibitor] | 104 | 3 | 107
Cc1ccc(CNC(=O)COC(=O)c2ccc(S(=O)(=O)NCc3ccco3)cc2)cc1 | . | . | 0 | . | . | . | .
C=CCc1cccc(CNc2c(C)n(C)n(-c3ccccc3)c2=O)c1O | 1 | 100 | -8 | 98 | . | . | .
CCOC(=O)c1ccc(NC(=O)CN2C(=O)C(CC)SC(CC)C2=O)cc1 (configuration not stated) | 1 | 148* | 4 | 109 | 103 | 2 | 99
CCOC(=O)C1CCN(C(=O)c2ccc(N(C)S(=O)(=O)c3ccc(OC)cc3)cc2)CC1 | -20 | 79 | -3 | 76 | . | . | .
CCc1nnc(NC(=O)CN2CCN(Cc3ccc(C)cc3)CC2)s1 | 5 | 105 | 13 | 104 | . | . | .
COC(=O)[C@H](Cc1ccccc1)NC(=O)NCc1cccs1 | 13 | 104 | 7 | 105 | . | . | .
O=C(CC(Nc1ccccc1Cl)C(=O)O)c1ccccc1 (configuration not stated) | 1 | 130* | 3 | 113 | 99 | 2 | 103
COc1cc2nc(Nc3ccc(C)c(C)c3)nc(N)c2cc1OC | 28* | 112 | 7 | 159* | 159 | 39 | 104
COc1cc(NC(=O)C(C)Oc2ccccc2)c(OC)cc1NC(=O)c1ccccc1 (configuration not stated) | -3 | 93 | 3 | 91 | . | . | .
CC(C)(C)c1cc(C(=O)NC2CC2)n(Cc2ccc(F)cc2)n1 | 24 | 131* | -8 | 116 | 100 | 1 | 104
COc1cccc(C(C(=O)NCc2ccco2)N(C(=O)Cn2nnc3ccccc32)C2CC2)c1OC (configuration not stated) | -16 | 82*[inhibitor] | 14 | 87 | 105 | 3 | 103
O=C(NCCc1ccccn1)c1cc2ccccc2o1 | 2 | 104 | -1 | 105 | . | . | .
SMILES | MEKK2mut PB1 HTS | MEKK3 PB1 HTS | VLA-4 inh | MEKK2 WT-MEK5 | MEKK2wt confirm | MEKK2mut confirm | MEKK3-MEK5 inh
Cc1nc2sccn2c(=O)c1CCN1CCC(=C(c2ccc(F)cc2)c2ccc(F)cc2)CC1 | 12 | 86 | -1 | 146* | 136 | 20 | 107
Cc1ccc(N(CCC(=O)N2CCOCC2)S(=O)(=O)c2ccccc2)cc1 | . | . | 2 | . | . | . | .
CCN(C(=O)c1cn(C)c(=O)c2cc(OC)c(OC)cc12)c1cc(C)ccc1C | -9 | 1.0*[inhibitor] | 5 | -2.0*[inhibitor] | 98 | -5 | 102
CN1CCN(C2Cc3ccccc3Sc3ccc(Cl)cc32)CC1 (configuration not stated) | . | . | 10 | . | . | . | .
C/C(=N\NC(=O)Cc1c(C)[nH][nH]c1=O)c1cccc(Br)c1 | -12 | 49*[inhibitor] | 2 | 50 | 98 | -6 | 100
O=C(Cn1cnc2ccccc21)N/N=C/c1ccc([N+](=O)[O-])cc1 | 3 | 141* | 2 | 116 | 89 | 0 | 94
O=C(Cc1ccc(Cl)cc1)N1CCN(C(=O)c2ccco2)CC1 | 13 | 113 | -10 | 132 | . | . | .
Cc1ccccc1C(=O)NNC(=O)CSc1nnc(C)n1-c1ccccc1 | -1 | 64*[inhibitor] | 9 | 96 | 100 | -12 | 97
NS(=O)(=O)c1ccc(CCNC(=O)CSc2ccc(Cl)cc2Cl)cc1 | -13 | 40*[inhibitor] | 5 | 43*[inhibitor] | 103 | 8 | 103
COCCNC(=O)COC(=O)c1cc(-c2ccc(OC)cc2)nc2ccccc12 | -4 | 105 | -3 | 103 | . | . | .
O=C(CCC(=O)Nc1ccc(Br)cc1)N/N=C/c1ccccc1F | 6 | 101 | i | 100 | . | . | .
COc1cc(OC)c2c(-c3ccccc3)cc(=O)oc2c1C(CCN1CCCC(C)C1)c1ccc(N(C)C)cc1 (configuration not stated) | 41* | 112 | -5 | 222* | 177 | 47 | 101
CCN(CC)c1ccc(C=Nc2ccc(N(C)C)cc2)c(O)c1 | 79* | 94 | -196 | -21* | 100 | -7 | 101
COc1ccc(N2CCN(Cc3cc(OC)c(O)c([N+](=O)[O-])c3)CC2)cc1 | 4 | 105 | 28 | 111 | . | . | .
C=CCc1cccc(CNc2c(C)cc(C)cc2C)c1O | -6 | 70*[inhibitor] | 0 | 83 | 98 | -8 | 97
COc1ccc(CC(=O)Nc2nc3ccccc3[nH]2)cc1 | -11 | 96 | -4 | 95 | . | . | .
CC(C)NC(=O)C(OC(=O)c1ccccc1)C(OC(=O)c1ccccc1)C(=O)O (configuration not stated) | 6 | 123* | -2 | 117 | 109 | 7 | 104
OCCNCc1cc(Br)ccc1OCc1ccc(F)cc1 | 1 | 103 | -2 | 106 | . | . | .
CC(=O)Nc1ccc(S(=O)(=O)N(C)CC(=O)OCC(=O)N2CC(C)OC(C)C2)cc1 (configuration not stated) | . | . | -1 | . | . | . | .
COc1ccc(OC)c(NC(=O)C2CC(/C=C/c3ccccc3)=NO2)c1 (configuration not stated) | 1 | 106 | -4 | 104 | . | . | .
